A selection: hits, their analogues and other compounds. The true share with any hit is near 4.2%.
PLK1 PBD inh: qHTS for Inhibitors of PLK1-PDB (polo-like kinase 1 - polo-box domain): Primary Screen; Plk1 PBD binding of FITC phosphopeptide, fluorescence polarization; hit rate 2.8% among 360,000; Potency, µM, for the others: max response, negative = inhibition, usual class: inhibitors; further: series mostly up to about 57 µM; nearly all actives have a fitted effect of over 65% in size
Target sequence (P53350 whole entry, looked up, the tested form may be a part): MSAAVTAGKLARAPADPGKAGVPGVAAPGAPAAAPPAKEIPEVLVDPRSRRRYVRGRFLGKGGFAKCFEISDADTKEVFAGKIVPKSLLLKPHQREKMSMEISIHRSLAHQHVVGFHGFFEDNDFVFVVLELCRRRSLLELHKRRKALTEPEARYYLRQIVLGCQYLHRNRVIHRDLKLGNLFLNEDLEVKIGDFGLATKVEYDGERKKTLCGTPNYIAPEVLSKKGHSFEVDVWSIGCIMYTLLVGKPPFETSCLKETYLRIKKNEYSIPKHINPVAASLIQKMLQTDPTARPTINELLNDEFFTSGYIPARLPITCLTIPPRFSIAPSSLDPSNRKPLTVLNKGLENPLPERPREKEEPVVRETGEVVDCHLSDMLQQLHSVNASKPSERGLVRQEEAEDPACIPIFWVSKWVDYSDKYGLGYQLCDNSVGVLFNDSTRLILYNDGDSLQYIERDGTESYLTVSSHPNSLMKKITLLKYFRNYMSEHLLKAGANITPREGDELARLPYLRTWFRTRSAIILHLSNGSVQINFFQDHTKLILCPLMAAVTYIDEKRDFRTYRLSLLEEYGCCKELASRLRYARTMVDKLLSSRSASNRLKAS
VDR inh: Inhibitors of the vitamin D receptor (VDR): qHTS; Vitamin D3 receptor (Homo sapiens), P11473; VDR-SRC2-3 peptide fluorescence polarization, 2 h; Potency, µM, without a hit: max response, negative = inhibition, usual class: inhibitors; hit rate 0.93% among 400,000
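The screen uses fluorescence polarization to detect compounds that interfere with recruitment of the SRC2-3 coactivator peptide to VDR; plates are read after 2 h at room temperature.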
ALOX12 inh: Primary qHTS assay for inhibitors of human arachidonate 12S-lipoxygenase (ALOX12): Round 2; Polyunsaturated fatty acid lipoxygenase ALOX12 (Homo sapiens), P18054; purified 12hLO, xylenol orange hydroperoxide absorbance; Potency, µM (titrated, usually from 108 µM), inactives show at the highest dose activity change, negative = inhibition, most hits filed as inhibitors; hit rate 1.1% among 580,000; AID 1671190, 2021
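Purified human 12hLO (150 nM final) in 25 mM Hepes, 0.01% Triton X-100, pH 7.0 was preincubated 15 min at room temperature with compound. Then 40 uM arachidonic acid was added, 30 min. Hydroperoxide was read by Fe-XO absorbance ratio 573/405 nm.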
Sfp inh: qHTS Assay for Inhibitors of Bacillus subtilis Sfp phosphopantetheinyl transferase (PPTase); Biochemical Sfp PPTase activity, qHTS; hit rate 3.5% among 310,000; Potency, µM, for inactives: largest response in the series, negative = inhibition, most hits filed as inhibitors;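 further: the enzyme is Sfp with the accession as filed and its product quenches rhodamine fluorescence; 0% = enzyme reaction without inhibitor and -100% = no enzyme wells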
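Compounds were incubated with enzyme (final 15 nM) for 15 min at room temperature before substrate addition started the reaction. Fluorescence at 525 nm excitation, 598 nm emission was recorded immediately and after 30 minutes.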
Active calls of the source: *; ? = inconclusive; · = no result shown; ! = not confirmed by another sample. The call rests on the fitted dose curve; in most records, active means well fitted curve in the direction sought with a large enough effect; inconclusive means small, poorly fitted or top-dose-only effect, or another doubt; inactive means no such curve, though single readings can be large; an effect the other way counts as inactive or inconclusive. Unless noted, on the % scale 0 is the no-effect control and ±100 the full control effect; potency means the concentration at half of the fitted maximal effect.

SMILES | PLK1 PBD inh | VDR inh | ALOX12 inh | Sfp inh
COC(=O)c1ccccc1NC=C1C(=O)OC2(CCCCC2)OC1=O | 4.2µM* | 18% | ? | 2%
O=C(O)CCCCCNCc1c(Cl)cccc1Cl | -19% | 25% | -10% | -12%
O=C(CCC(=O)c1ccc(F)cc1)Nc1ccccc1Cl | 27µM* | -15% | -6% | 4%
O=C(CCc1ncc(-c2ccc(F)cc2F)o1)N1CCN(S(=O)(=O)c2cccc(F)c2)CC1 | · | · | -3% | ·
COc1ccc(N2CCCC2)c(NC(=O)c2ccc([N+](=O)[O-])o2)c1 | 24µM* | 79µM* | -21% | 0%
Nc1ccc(Cl)c(S(=O)(=O)Nc2cccc(Cl)c2)c1 | 0% | -12% | -19% | 0%
Cc1sc2nc(SCc3ccc(C(=O)O)cc3)n(Cc3ccco3)c(=O)c2c1C | 27µM* | 89µM* | 3% | -24%
CC1CCC(NC(=O)C(C)Cl)CC1 (stereo not given) | · | · | -66% | ·
O=C(c1ccccc1-n1cncn1)N1CCC(N2CCCC2=O)CC1 | · | · | 12% | ·
Nc1nc2c(s1)C(c1ccccc1Cl)CC(=O)N2 (stereo not given) | · | · | 20µM* | ·
O=C(NCCO)c1ccc(-c2nnc(Nc3ccc(OC(F)(F)Cl)cc3)c3ccccc23)cc1 | · | 3% | -17% | ·
COc1ccc(-c2nc(CS(=O)CC(=O)NCc3ccccc3OC)c(C)o2)cc1 (stereo not given) | · | -2% | 9% | ·
COc1ccc(C(=O)N2CCN(c3oc(-c4cccs4)nc3C#N)CC2)cc1 | · | · | 0% | ·
CO/N=C/c1ccc(Sc2ccccc2)c([N+](=O)[O-])c1 | -4% | 3% | 10% | -16%
CCCC(=O)Nc1cc(C)c(NC(=O)c2ccccn2)cn1 | ? | -9% | -2% | ?
O=c1cc(O)c2sc3nc(-c4cccs4)cc(-c4cccs4)c3c2[nH]1 | · | · | 10µM* | ·
CCCn1c(=S)[nH]c2cc(C(=O)NCc3ccccc3OC)ccc2c1=O | 2% | · | -7% | ·
Cc1cc(NS(=O)(=O)c2ccc(NC(=O)CSc3nc4sc(C(=O)O)c(C)c4c(=O)[nH]3)cc2)no1 | 27µM* | -27% | -23% | 12%
Cc1nc(COC(=O)c2cc(O)c3ccccc3c2O)cs1 | 21µM* | ? | ? | 28µM*
Cc1nc(NC2CCCC2)sc1C(=O)NCCC(C)C | · | · | 20µM* | ·
Cc1cc2c(c(=O)o1)C(C1C=CCCC1)C(C#N)=C(N)O2 (stereo not given) | 1% | 6% | -28% | -7%
COCC(=O)N[C@@H]1CN(Cc2ccc3cc[nH]c3c2)CC[C@@H]1CO | · | · | -2% | ·
CN(Cc1ccccc1NC(=O)c1ccc(S(=O)(=O)N(C)C)cc1)C1CCCCC1 | · | · | · | 9%
CCn1c(-c2ccccc2)c(C(=O)CCl)c2ccccc21 | ? | ? | -1% | -2%
COc1cccc(NC(=O)c2ccc(-c3ccc([N+](=O)[O-])cc3)o2)c1 | -13% | 1% | -18% | 20µM*
SMILES | PLK1 PBD inh | VDR inh | ALOX12 inh | Sfp inh
CC(OC(=O)C1CCN(S(=O)(=O)c2ccc(C(C)(C)C)cc2)CC1)C(=O)N1CCOCC1 (stereo not given) | -7% | -6% | 45µM*! | ·
Cc1ccc(Sc2ccc(NC(=O)CCC3CCCCC3)cc2)cc1C | · | · | 4% | ·
COc1ccc(CCNC(=S)NC(=O)c2cccc([N+](=O)[O-])c2)cc1OC | -7% | 1% | 35µM* | 2%
N#C/C(=C\c1ccncc1)c1nc2ccccc2[nH]1 | -2% | 0% | 33% | 3%
COc1ccc(CN2CCN(Cc3cccc(Oc4ccccc4)c3)CC2)c(OC)c1OC | 2% | -16% | ? | ?
COc1ccc(Oc2nc(-c3ccccn3)nc3ccccc23)cc1 | 1% | 1% | ? | 40µM*
Cc1ccc(S(=O)(=O)NN/C(=N/S(=O)(=O)c2ccccc2)c2ccccc2)cc1 | -1% | 10% | -3% | 9%
Cc1ccc(SCCC(=O)Nc2ccccc2C(=O)N2CCOCC2)cc1 | -10% | -7% | 16% | 11%
COc1ccc(C2NCCc3c2[nH]c2ccccc32)cc1CN1CCc2cc(OC)c(OC)cc2C1C (stereo not given) | -7% | -12% | · | -17%
COC(=O)C1=CN(C2CCCCC2)C=C(C(=O)OC)C1c1ccc2c(c1)OCO2 | -6% | -1% | ? | 12%
Brc1ccccc1-c1nn2c(Cn3cnc4ccccc43)nnc2s1 | · | · | 11µM* | ·
Cc1ccccc1-n1c(N)c(C(=O)Nc2ccc(F)cc2)sc1=S | ? | -7% | 26% | ?
O=C(Nc1ccc(I)cc1C(F)(F)F)c1ccc(Cl)cc1 | · | · | 0% | ·
Oc1ccc(C2=Nn3c(nnc3-c3ccco3)SC2)cc1O | ? | -20% | 7.1µM* | ?
O=C(Oc1c(Cl)cc(Cl)c2cccnc12)c1ccco1 | -14% | -12% | 7.1µM* | 1%
O=C(CN1CCOCC1)N1c2ccccc2Sc2ccccc21 | 1% | 11% | 5% | 10%
CSCCC(NC(=O)c1cccc(C)c1)C(=O)NNC(=O)c1cccs1 (stereo not given) | -21% | -7% | 18% | ·
CCOc1ccc(C(=O)NC(=S)Nc2cccnc2)cc1[N+](=O)[O-] | 6µM* | ? | -1% | -25%
CC(C)S(=O)(=O)NC(=O)C1(C)CCN1C(=O)Cc1ccccc1Cl (stereo not given) | 3% | · | -5% | ·
CCCc1cc(=O)[nH]c(SCCOC(=O)c2ccccc2)n1 | -2% | -9% | -30% | -14%
O=C1N/C(=N/Nc2ccccc2)S/C1=C\c1ccccc1 | 21µM* | 45µM* | 5.6µM* | 25µM*
COC(=O)c1sc(-c2ccccc2)cc1NC(=O)C1CC1 | -7% | 17% | 8% | 45µM*
Cn1nccc1/C=C(/C#N)S(=O)(=O)c1ccccc1 | 11µM* | ? | ? | 5%
CC(C)[C@H](NC(=O)C12CC3CC(CC(C3)C1)C2)C(=O)O | · | · | 56µM* | ·
CCN=C1NN=C(c2cc(C)n(CCc3ccccc3)c2C)CS1 | -21% | -10% | 12% | 50µM*
CCn1c(=O)c2cc(C(=O)Nc3cccc(C(F)(F)F)c3)sc2c2ccccc21 | · | -14% | -11% | ·
C=CCOc1ccc(/C(O)=C2\C(=O)C(=O)N(CCOC)C2c2cccnc2)cc1 (stereo not given) | -6% | 3% | 40µM* | 2%

Bioassay records as filed in PubChem BioAssay.
